TSHR antag – Antagonists of the Thyroid Stimulating Hormone Receptor: HTS campaign. 330,000 compounds, 0.2% hits. TSHR-expressing cells, TSH-stimulated cAMP HTRF, 2 h; active compounds read low. activity change, negative = inhibition, % at 11.5 µM. Thyrotropin receptor (Homo sapiens), P16473;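 active = activity change below a set negative limit, meaning inhibition stronger than a set level, cut at about -70% in these data; inconclusive = activity change between two set negative limits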; also: % is scaled to controls: 0 for no effect and ±100 for the full control effect
Target sequence (P16473 whole entry, looked up): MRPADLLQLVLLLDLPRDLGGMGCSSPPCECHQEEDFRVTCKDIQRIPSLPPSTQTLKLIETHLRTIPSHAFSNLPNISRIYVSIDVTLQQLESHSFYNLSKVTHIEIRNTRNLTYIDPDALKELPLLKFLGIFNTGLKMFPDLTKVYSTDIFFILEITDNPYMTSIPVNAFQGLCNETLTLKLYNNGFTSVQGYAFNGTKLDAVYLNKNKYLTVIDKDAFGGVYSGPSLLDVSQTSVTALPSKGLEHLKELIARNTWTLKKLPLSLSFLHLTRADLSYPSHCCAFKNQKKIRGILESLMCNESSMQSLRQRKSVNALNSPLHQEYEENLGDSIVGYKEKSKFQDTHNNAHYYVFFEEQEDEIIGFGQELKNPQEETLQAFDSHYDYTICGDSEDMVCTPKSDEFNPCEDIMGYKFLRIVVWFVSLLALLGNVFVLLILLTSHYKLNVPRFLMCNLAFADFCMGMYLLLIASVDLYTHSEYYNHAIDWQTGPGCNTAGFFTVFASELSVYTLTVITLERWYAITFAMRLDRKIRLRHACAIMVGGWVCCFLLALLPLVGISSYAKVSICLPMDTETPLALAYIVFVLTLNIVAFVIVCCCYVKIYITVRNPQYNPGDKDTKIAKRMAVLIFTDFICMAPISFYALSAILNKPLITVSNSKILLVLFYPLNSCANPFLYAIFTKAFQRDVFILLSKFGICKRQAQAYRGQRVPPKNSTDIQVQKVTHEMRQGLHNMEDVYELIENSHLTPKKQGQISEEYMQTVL
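TSHR-expressing cells were treated with compounds, then stimulated with TSH at EC80 (4nM final) for 2 hours at 37 deg C. Cellular cAMP was measured by HTRF competition between lysate cAMP and cAMP-d2 for a cryptate-labelled anti-cAMP antibody.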
GLP-1R inv ag – qHTS of GLP-1 Receptor Inverse Agonists (Inhibition Mode); Glucagon-like peptide 1 receptor (Homo sapiens), P43220; HEK293 GLP-1R CRE-luciferase, luminescence, 24 h; GLP-1R form is constitutively active; Potency, µM (highest dose often 38.3 µM), for inactives: at the highest dose activity change, negative = inhibition, usual class: inhibitors; 410,000 compounds, 1.6% hits; AID 624417, 2012; also: potency is read from the fitted curve at half-maximal effect; % is scaled to controls: 0 for no effect and ±100 for the full control effect; nearly all actives have a fitted effect of over 55% in size
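Constitutively active GLP-1R drives a cAMP-responsive luciferase in stably transfected HEK293 cells; test compounds are added after overnight (12 h) attachment and left 24 hr, and signal loss in luminescence marks inhibition.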
PTHR1 agonist – qHTS for PTHR1 Agonists: Primary Screen | Potency, µM (doses to about 115 µM), inactives show at the highest dose activation, actives largely listed as activators | Parathyroid hormone/parathyroid hormone-related peptide receptor (Homo sapiens), Q03431 | HEK293 GP2 PTHR1 cells, GloSensor cAMP luminescence, 1 h | AID 743266, 2014 | 410,000 compounds, 0.075% hits; also: potency is read from the fitted curve at half-maximal effect; nearly all actives have a fitted effect of over 55% in size
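HEK-293-derived GP2 cells expressing PTHR1 and a GloSensor cAMP reporter, 3,000/well, plated overnight, given luciferin plus IBMX (each 0.5 mM as added) for 1 h at 37 °C, then compound for 1 h at 37 °C. Luminescence was read after 15 min at room temperature.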
GLP1R ag – qHTS of GLP-1 Receptor Agonists. Glucagon-like peptide 1 receptor (Homo sapiens), P43220. AID 624172, 2012. 380,000 compounds, 0.007% hits. HEK293 GLP-1R CRE-luciferase, luminescence, 4-6 h; cells express a hypersensitive GLP-1R form. Potency, µM (titrated, usually from 45.6 µM), without a hit: top-dose activation, most hits filed as activators; also: potency is read from the fitted curve at half-maximal effect; % of control where 0% means no effect
GLP1R cytotox – qHTS of GLP-1 Receptor Inverse Agonists: Cytotox Screen. Potency, µM (series often up to 38.3 µM), without a hit: at the highest dose activity change, negative = inhibition, most hits filed as inhibitors. HEK293 cAMP-luciferase reporter cells, luminescence, 24 h. 410,000 compounds, 0.13% hits;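 also: loss of luciferase light is scored as toxicity; potency is read from the fitted curve at half-maximal effect; % is scaled to controls: 0 for no effect and ±100 for the full control effect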
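A 23 nL compound transfer followed 12 hours of cell culture at 37 deg C; exposure then lasted 24 hr. Luciferase assay detection reagent was dispensed and plates read for luminescence after a 12 min room-temperature wait.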
Active calls of the source: *; i = inactive; ? = inconclusive; / = no result given; [ ] = another dose, or the depositor's remark. Shown are actives, neighbours in structure and some others; about 1.8% of the full set was active somewhere. Unless noted, calls follow the shape of the dose curve; as a rule, active = well fitted curve in the direction sought with a large enough effect; inconclusive = small, poorly fitted or top-dose-only effect, or another doubt; inactive = no such curve, though single readings can be large; an effect the other way counts as inactive or inconclusive.

SMILES	TSHR antag	GLP-1R inv ag	PTHR1 agonist	GLP1R ag	GLP1R cytotox
COc1cccc(OC)c1C(=O)Nc1sc2c(c1C#N)CCC2	-118.4*	15.8%	i	-1.5%	-1.0%
Cc1ccc(C(C)C)cc1OCC(=O)NC1CCCCCCC1	-11.6	11.2µM*	-38.4%	1.6%	29.0%
CCOc1cc(CNC(=O)NC2COc3ccc(OC)cc3C2)cc(OCC)c1OCC (centres undefined)	/	-7.0%	i	/	4.2%
COc1ccc(N=C2C(=S)N(c3ccc(OC)cc3)C(=NS(=O)(=O)c3ccccc3)N2c2ccccc2)cc1	/	-23.3%	-21.1%	-1.1%	-12.5%
CCc1ccc(NC(=O)c2nc(S(=O)(=O)Cc3ccccc3)ncc2Cl)cc1	-73.9*	/	/	/	/
Cc1ccc(-c2cn3c(n2)sc2cc(C(=O)NCc4cccs4)ccc23)cc1	/	23.9%	1.7%	/	6.8%
FC(F)(F)c1cccc(N2CCN(C(=S)NC3CCCCC3)CC2)c1	-19.9	?	-27.1%	-0.9%	-29.2%
CSc1ccc(NC(=O)NCCCN2CCC(Cc3ccccc3)CC2)cc1	8.7	7.94µM*	i	1.6%	?
Cc1ccc(C2c3[nH]c4ccccc4c3CCN2C(=O)c2ccc(N(C)C)cc2)cc1 (centres undefined)	/	?	-1.9%	/	-6.5%
CCCCCC1CCC(c2n[nH]c(=S)n2C)CC1 (centres undefined)	23.7	?	i	8.0%	3.16µM*
CC(=O)Nc1nonc1-c1nc2ccccc2n1Cc1ccccc1Br	/	-8.4%	-3.3%	/	11.3%
O=S1(=O)c2ccccc2N(Cc2ccc(Cl)cc2F)c2ccccc21	/	5.2%	-59.0%	/	3.4%
COc1ccc2c(Cl)c(-c3nnc(SCC(=O)c4ccccc4)n3C)sc2c1	-16.9	11.2µM*	-2.9%[57.5 µM]	-1.5%	-25.1%
CCCCOCC(O)Cn1c(C)nc2ccccc21 (centres undefined)	8.9	-29.1%	9.2%[57.5 µM]	-2.3%	-13.1%
COc1ccc(CCN(C)C(=O)c2cccc(S(=O)(=O)N3CCN(c4ccc(F)cc4)CC3)c2)cc1OC	/	26.9%	-35.9%	10.2%	-4.6%
CCOC(=O)C1(Cc2cccc(Cl)c2)CCCN(C(=O)c2ccco2)C1 (centres undefined)	-15.9	?	-18.3%	8.9%	-6.3%
CCCCN(CC)CCNC(=O)C1CCN(c2nnc(C)c3c(C)n(-c4ccc(C)cc4)nc23)CC1	/	10µM*	-18.8%	/	?
Cc1ccc(CN2C(=O)c3ccccc3Sc3ccc(C(=O)NCCN4CCOCC4)cc32)cc1	-135.5*	6.31µM*	-12.9%	-6.5%	?
CC(C)(C)OC(=O)N1CCC(c2c(C(=O)NCC3CCN(C4CCCC4)C3)cnn2-c2cccc(Cl)c2)CC1 (centres undefined)	-0.2	12.6µM*	-13.6%	3.5%	?
COc1ccc(OCCN2CCC(C(=O)NC(c3ccccc3)c3ccc4ccccc4n3)CC2)cc1 (centres undefined)	/	?	1.6%	-6.0%	?
NC[C@@H]1O[C@@H](O[C@H]2[C@@H](O)[C@H](O[C@@H]3[C@@H](O)[C@@H](N)C[C@H](N)[C@H]3O[C@H]3O[C@H](CN)[C@@H](O)[C@@H](O)[C@H]3N)O[C@H]2CO)[C@H](N)[C@@H](O)[C@@H]1O	/	/	/	-2.3%	/
O=c1c2ccccc2oc2ccc(C#CC3(O)CCCCC3)cc12	/	7.08µM*	-27.5%	-1.0%	-27.0%
c1ccc(-n2cc(CN3CCCC(CN4CCCC4)C3)c(-c3ccc4c(c3)OCO4)n2)cc1 (centres undefined)	5.1	10µM*	8.4%	16.1%	?
COc1cc(C(=O)NC(C)C2CC3CCC2C3)cc(OC)c1OC (centres undefined)	18.5	-3.1%	-21.1%	3.0%	3.6%
CC(C)(C)NC(=O)C(OC(=O)c1cccs1)c1ccccc1 (centres undefined)	-2.1	-27.7%	-22.6%	12.6%	0.5%
SMILES	TSHR antag	GLP-1R inv ag	PTHR1 agonist	GLP1R ag	GLP1R cytotox
CCCCCC[n+]1c(-c2ccccc2)csc1Nc1ccccc1	-10.0	2.24µM*	-31.7%	0.3%	0.0%
CCCCOc1ccc(CSCCNC(=S)Nc2ccccc2)cc1	-29.8	1.78µM*	-31.4%	-4.2%	3.16µM*
CCOc1ccc2oc(C(=O)N3CCCN(C)CC3)c(C)c2c1	8.9	?	i	-0.7%	-14.8%
CC(=O)N(CCC(Cc1ccccc1)c1ccc2c(c1)OCO2)Cc1ccc(Cl)cc1 (centres undefined)	-19.0	11.2µM*	-22.5%[57.5 µM]	-2.5%	?
Cc1ccc(C)c(NC(=S)NC(NC(=O)/C=C/c2ccccc2)C(Cl)(Cl)Cl)c1 (centres undefined)	-4.8	3.55µM*	-21.5%[57.5 µM]	-15.0%	-20.5%
Oc1ccc(COCc2ccc(F)cc2)c2cccnc12	-8.4	/	/	/	/
Cc1ccc(O)c(NC(=O)c2ccc(Br)c(S(=O)(=O)N3CCCCC3)c2)c1	/	?	-36.4%	/	-24.3%
O=C(NC1CC1)c1ccc2c(c1)N(Cc1ccccc1)CCS2	-12.8	8.91µM*	-11.3%	-0.9%	-1.9%
Cc1nn(Cc2c(Cl)cccc2Cl)c(C)c1NC(=O)CCCn1nc([N+](=O)[O-])c(Cl)c1C	-6.2	2.51µM*	-11.7%	9.2%	-3.0%
Cc1ccc(C(=O)Nc2ccc3c(c2)N(C)C(=O)c2ccccc2S3)cc1F	/	1.78µM*	-22.4%	/	?
CCCCc1ccc(NC(=O)C2CCCC2)cc1	/	10µM*	-21.7%	17.1%	-6.7%
O=C(NC1CC(=O)N(c2ccc(Cl)cc2)C1)c1cccs1 (centres undefined)	/	-5.8%	i	/	-1.2%
O=C(Cc1c[nH]c2ccccc12)N1CCN(S(=O)(=O)c2cccc(Cl)c2Cl)CC1	15.4	10µM*	-26.4%	-2.9%	?
O=C(NC(NC(=S)Nc1ccc(Cl)cc1)C(Cl)(Cl)Cl)c1ccco1 (centres undefined)	3.1	3.55µM*	-36.5%	-2.0%	?
CCCCCNC(=O)C(CCc1ccccc1)n1c(=O)c(-c2cc3ccccc3[nH]2)nc2ccccc21 (centres undefined)	/	3.55µM*	i	/	388.4%
Cc1ccc(CSC2=NC(C)(C)Nc3ccccc32)c(C)c1	/	10µM*	i	/	0.0%
CCC(=O)C(Cc1ccccc1)(Cc1ccccc1)CC(C)N(C)C (centres undefined)	/	/	/	5.8%[96 µM]	/
Cc1ccc(S(=O)(=O)N2[C@@H](c3ccccc3F)C(C(=O)O)=CC[C@H]2c2ccc(Cl)c(Cl)c2)cc1	-92.2*	?	i	-4.3%	3.1%
Cc1ccc(C)c(NC(=O)CN2C(=O)CCc3ccccc32)c1	/	16.9%	21.8%	/	2.1%
COc1ccc(C(=O)CN2CCN(CCN3C(=O)c4cccc5cccc(c45)C3=O)CC2)cc1	/	?	-39.3%	-0.7%	-16.0%
CC1CCN(CCCCOc2ccccc2[N+](=O)[O-])CC1	-11.3	-0.6%	23.9%	0.1%	8.91µM*
CC(C)C(=O)Nc1cccc(COc2ccccc2CN(Cc2ccccc2)C(=O)OC(C)(C)C)c1	/	11.2µM*	i	4.7%	-2.8%

Screening data as filed in PubChem.
